Source: PubChem BioAssay
In the library only some 0.54% were active in any assay of this set; here they are far more common.
Menin-MLL FL inh = qHTS Assay for Inhibitors Targeting the Menin-MLL Interaction in MLL Related Leukemias: Competition With Fluorescein Labeled MLL-derived Peptide. Fluorescence polarization, fluorescein-MLL peptide displacement from menin. FP activity change, % at 61.4 µM. 290,000 tested, under 10 active; active = well fitted curve in the direction sought with a large enough effect in the polarisation, not every such curve was filed as active; inconclusive = small, poorly fitted or top-dose-only effect, or effect the other way, or a change in a side signal; inactive = no such curve, though single readings can be large or run the other way; the % refers to the polarisation; also: % of control where 0% means no effect
IDH1 R132H inh = qHTS for Inhibitors of mutant isocitrate dehydrogenase 1 (IDH1): qHTS | Potency, µM (series often up to 76.6 µM), for the others: at the top dose activity change, negative = inhibition, usual class: inhibitors | AID 602179, 2012 | hit rate 0.093% among 390,000 | IDH1-R132H enzyme, NADPH consumption, diaphorase/resazurin fluorescence | Isocitrate dehydrogenase [NADP] cytoplasmic (Homo sapiens), O75874; also: potency is read from the fitted curve at half-maximal effect; % is scaled to controls: 0 for no effect and ±100 for the full control effect; nearly all actives have a fitted effect of over 65% in size
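IDH1-R132H (0.5 ug/mL) preincubated 30 min with compound, then NADPH (0.016 mM) and alpha-KG (2 mM) added; 80 min at RT, pH 7.5. Remaining NADPH coupled via diaphorase/resazurin to fluorescence (540/590 nm); concentration-response curves normalized to no-enzyme control.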
pAkt inh = HTS Assay for Inhibitors of Akt Phophorylation: Primary Screen; Neuro2A IGF-stimulated pAkt S473 HTRF, 20 min; hits give low values; activity change, % for hits at 50 µM; hit rate 0.32% among 360,000; AID 651550, 2012; in the data active = activity change below about -80%; inconclusive = mostly about -51% to -80%; also: % is scaled to controls: 0 for no effect and ±100 for the full control effect
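Neuro2A cells (4,500/well, DMEM with 0.5% FBS) were treated with compound at a single 50 µM final concentration, stimulated with 6 nM IGF for 20 min at 37 °C, and lysed. Phospho-Akt Ser473 was read by HTRF as 665/615 ratio ×10^4.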
LDHA inh = qHTS assay for inhibitors of human lactate dehydrogenase; activity change, % (values are at about 110 or 230 µM); L-lactate dehydrogenase A chain (Homo sapiens), P00338; hit rate 0.15% among 480,000; AID 1347041, 2019; purified LDHA, NADH/diaphorase-resazurin fluorescence; hits give low values; in the data active = activity change below about -30%; inconclusive = mostly about -25% to -30%;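 also: plate controls were DMSO wells for no effect and wells without enzyme for full effect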
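LDH5 2 nM; NADH 0.06 mM, pyruvate 0.2 mM; 200 mM Tris pH 7.4, EDTA, Tween-20; 5 min RT. Detection: diaphorase 0.133 mg/mL + resazurin 37 µM, fluorescence ex540/em590 at 0 and 20 min; normalized to enzyme-free and DMSO wells.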
Menin-MLL TR inh = qHTS Assay for Inhibitors Targeting the Menin-MLL Interaction in MLL Related Leukemias: Competition With Texas Red Labeled MLL-derived Mutant Peptide; hit rate 0.23% among 270,000; Menin + Texas Red MLL mutant peptide, fluorescence polarization; Potency, µM (doses to about 61.6 µM), without a hit: at the top dose FP activity change, negative = inhibition, most hits filed as inhibitors; O00255; active = well fitted inhibition curve with a large enough effect in the polarisation, with a control signal flat, not every such curve was filed as active; inconclusive = small, poorly fitted or top-dose-only effect, or effect the other way, or a change in a side signal; inactive = no such curve, though single readings can be large or run the other way; the % refers to the polarisation; also: potency is read from the fitted curve at half-maximal effect; % of control where 0% means no effect
Target sequence (O00255 whole entry, looked up): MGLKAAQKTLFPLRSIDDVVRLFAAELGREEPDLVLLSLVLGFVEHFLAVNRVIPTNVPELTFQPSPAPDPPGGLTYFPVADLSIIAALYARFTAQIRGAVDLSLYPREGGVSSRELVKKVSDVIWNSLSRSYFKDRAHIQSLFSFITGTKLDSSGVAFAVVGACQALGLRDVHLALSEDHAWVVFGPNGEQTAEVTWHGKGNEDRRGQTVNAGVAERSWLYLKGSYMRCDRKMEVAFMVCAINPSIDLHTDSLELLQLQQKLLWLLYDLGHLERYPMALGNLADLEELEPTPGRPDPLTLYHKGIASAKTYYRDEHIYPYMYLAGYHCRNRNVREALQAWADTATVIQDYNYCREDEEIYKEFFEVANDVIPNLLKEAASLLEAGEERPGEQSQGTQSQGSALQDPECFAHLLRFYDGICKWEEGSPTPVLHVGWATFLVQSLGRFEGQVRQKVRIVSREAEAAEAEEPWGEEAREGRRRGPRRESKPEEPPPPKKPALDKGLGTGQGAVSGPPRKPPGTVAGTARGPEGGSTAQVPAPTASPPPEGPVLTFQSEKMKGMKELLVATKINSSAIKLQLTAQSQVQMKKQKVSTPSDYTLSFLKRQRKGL
MLL CXXC-DNA inh = qHTS Fluorescence Polarization Assay for Inhibitors of MLL CXXC domain - DNA interaction | Histone-lysine N-methyltransferase 2A (Homo sapiens), Q03164 | MLL-CXXC / FITC-HOXA9 DNA fluorescence polarization | Potency, µM (top dose mostly 115 µM), inactives show top-dose activity change, negative = inhibition, most hits filed as inhibitors | hit rate 0.037% among 290,000; active = well fitted inhibition curve with a large enough effect in the polarisation, with a control signal flat, not every such curve was filed as active; inconclusive = small, poorly fitted or top-dose-only effect, or effect the other way, or a change in a side signal; inactive = no such curve, though single readings can be large or run the other way; the % refers to the polarisation; also: potency is read from the fitted curve at half-maximal effect
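Steps: dispense CXXC domain solution (7 uM) → pin compounds or unlabeled HOX-A9 DNA control → 5 min ambient → add FLSN-HOX-A9 solution (50 nM) → spin → 30 min ambient → fluorescence polarization. Tris pH 7.5/NaCl/DTT/BSA buffer.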
IDH1 autofl = qHTS for Inhibitors of mutant isocitrate dehydrogenase 1 (IDH1): Cherrypicks Autofluorescence Interference; shares compounds with IDH1 R132H inh; Resorufin detection reagent fluorescence interference, cell-free; inhibition of signal, % at 51.2 µM; 750 tested, under 10 active;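 also: 0% = wells with normal resorufin and full inhibition = wells lacking resorufin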
WT IDH1 inh = qHTS for Inhibitors of mutant isocitrate dehydrogenase 1 (IDH1): Cherrypicks in WT IDH1; shares compounds with IDH1 R132H inh; WT IDH1 enzyme, NADPH diaphorase/resazurin fluorescence; Potency, µM (top dose mostly 115 µM), without a hit: top-dose activity change, negative = inhibition, most hits filed as inhibitors; hit rate 9% among 750;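 also: potency is read from the fitted curve at half-maximal effect; 0% = full WT IDH1 enzyme control and full inhibition = no enzyme wells; nearly all actives have a fitted effect of over 55% in size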
IDH1 R132H conf = qHTS for Inhibitors of mutant isocitrate dehydrogenase 1 (IDH1): Confirmation of Cherrypicks; shares compounds with IDH1 R132H inh; AID 624002, 2012; Potency, µM (doses to about 76.6 µM), without a hit: top-dose activity change, negative = inhibition, most hits filed as inhibitors; hit rate 83% among 750; IDH1 R132H enzyme, NADPH diaphorase/resazurin fluorescence; also: potency is read from the fitted curve at half-maximal effect; nearly all actives have a fitted effect of over 50% in size
* hit, by the source's call; i = inactive; ? = inconclusive; . = no result given. Unless noted, calls follow the shape of the dose curve; as a rule, active = well fitted curve in the direction sought with a large enough effect; inconclusive = small, poorly fitted or top-dose-only effect, or another doubt; inactive = no such curve, though single readings can be large; an effect the other way counts as inactive or inconclusive.

SMILES | Menin-MLL FL inh | IDH1 R132H inh | pAkt inh | LDHA inh | Menin-MLL TR inh | MLL CXXC-DNA inh | IDH1 autofl | WT IDH1 inh | IDH1 R132H conf
COc1ccc(CCn2c(=N)c(S(=O)(=O)c3ccccc3)cc3c(=O)n4ccccc4nc32)cc1 | ? | 3% | i | -7 | 21% | -10% | . | . | .
COCCNC(=O)CN(c1ccc(C)cc1)S(=O)(=O)c1ccccc1 | 1 | 8% | . | -8 | -6% | -7% | . | . | .
CCOC(=O)C1CCN(C(c2cccnc2)c2c(NC(=O)c3ccco3)sc(C)c2C)CC1 (configuration not stated) | -1 | ? | i | -4 | -5% | 1% | 1 | -3% | 28µM*
NSc1nc(N)c2nc(-c3ccccc3)c(-c3ccccc3)nc2n1 | 0 | ? | i | -6 | 8% | 10% | 2 | 1% | 22µM*
CC(C)Cn1nc(C(=O)OCC(=O)Nc2ccccc2Cl)c2ccccc2c1=O | . | . | . | 6 | . | . | . | . | .
CC1(C)C=Cc2c(c3c(c4c(=O)c(-c5ccc(O)cc5)coc24)OC(C)(C)CC3)O1 | -5 | 40µM* | i | 1 | 8% | 0% | 9 | -14% | 25µM*
N#Cc1cccc(/C=C2/CCOc3ccc(Br)cc3C2=O)c1 | . | . | . | 3 | . | . | . | . | .
